This is an account of results in PubChem BioAssay AID1259240 (Keith Lab, Institute of Cancer Science, University of …, 2017).

A number with no mark means an inactive call. Active and inactive are the calls of the source. No stated cut-off is given here; in the data, active means fold change mostly below about -2 (no sharp cut-off); inactive means mostly above about -1.8.

This experiment in a line: TERT promoter activity modulators, primary screen, cell-based, luciferase reporter, human (AID 1259240). To be noted: A2780 TERT promoter luciferase reporter, 16 h; at 20 µM, fold versus average of vehicle-only wells.
As to `CCOC(=O)C(C)Sc1nnc(-c2c[nH]c3ccccc23)n1CC` (stereo not given), the outcome was inactive.
`CC(C)Oc1ccc(-c2cc(C(F)(F)F)n3ncc(C#N)c3n2)cc1`: the fold change was -2.17 (active).
`Cc1ccccc1-n1cnc2c(sc3nc(N4CCOCC4)c4c(c32)CC(C)(C)OC4)c1=O`: the fold change was -1.84.
Still for that read-out and setting: the result for `CCc1cccc(Nc2nc3ccccc3n3cnnc23)c1` reads -4.16 (active); that for `CCOC(=O)c1nn(-c2ccc(Cl)cc2)c(=O)c2c(NC(=O)C3CC3)scc12`, -1.1.
Same read-out and setting: for `COc1ccc(Cl)cc1Nc1nc(-c2c(C)nc3ncccn23)cs1` the value was -3.45 (active); for `CCOC(=O)CSc1n[nH]c(N)n1`, -1.02.
Still for that read-out and setting: for `CCOC(=O)C1=C(CS(=O)(=O)c2ccc(F)c(Cl)c2)NC(=O)NC1c1ccc(Cl)cc1` (stereo not given) the value was 1.33; for `Cc1ccccc1Cn1nc(C)c(NC(=O)c2cc(C3CC3)on2)c1C`, -1.04.
Take `CN(C)c1nc(C(=O)OCCO)nc(N(C)C)n1`: the fold change was -3.45 (active).
Take `Cc1ccccc1Nc1c(-c2ccccc2O)nc2cnccn12`: the outcome was active.
Regarding `CCOC(=O)c1nnn(-c2nonc2N)c1CNc1ccc(F)cc1`, the fold change was 1.3.
`Cc1noc(C(=O)N2CCN(c3ccccc3)CC2)c1Cl`: the fold change was -1.23.
On the same count and under the same terms, the result for `COc1ccc(C2c3c(n[nH]c3C)C(=O)N2c2ccc(Br)cc2)c(OC)c1` (stereo not given) reads -1.34; that for `CS(=O)(=O)Nc1ccc(C2=NN(S(C)(=O)=O)C(c3ccccc3)C2)cc1` (stereo not given), 1.5; that for `COc1ccc(S(=O)(=O)NC(C)(C)CO)cc1-c1nnc2c3ccccc3c(C)nn12`, -1.26.
Regarding `O=C(NCCN1CCCCCC1)C1CCC(CNS(=O)(=O)c2cccc3nsnc23)CC1` (stereo not given), the fold change was -1.56.
As to `O=C1c2cccnc2C(=O)N1CNc1ccccn1`, the fold change is -1.26.
With `Cn1c(Cc2ccccc2)nn(CN2CCC3(CC2)OCCO3)c1=S`, the fold change was -1.07.
Still for that read-out and setting: the result for `O=C(Nc1ccc2nc3n(c(=O)c2c1)CCCCC3)C(=O)NC1CCCCC1` reads -1.44.
The same measure, in the same setting: the result for `Cc1nc(SCC(=O)c2ccccc2)c2c(=O)n(C)c(=O)n(C)c2n1` reads 1.14.
Consider `O=c1/c(=C/c2c(F)cccc2Cl)sc2nc(-c3ccco3)nn12`, for which the fold change is 1.03.
`CSc1nsc(SC)c1C(=O)NCCNS(=O)(=O)c1ccc(C)cc1`: the fold change was -1.37.
Same read-out and setting: the result for `COC(=O)c1ccc(C(=O)OC)c(NC2=NS(=O)(=O)c3ccccc32)c1` reads 1.16.
As to `O=C(Cn1c(=O)n(CC(=O)NC2CCCC2)c(=O)c2ccccc21)Nc1cccc(F)c1`, the fold change is 1.16.
With `COc1cc(/C=C2\SC(N3CCN(CCO)CC3)=NC2=O)ccc1O`, the fold change was 1.07.
Same read-out and setting: the result for `CCC(=O)OCCNc1cc(N2CCCC2)c2noc3c2c1C(=O)c1ccccc1-3` reads 2.08 (active).
Take `O=c1/c(=C/c2ccco2)sc2nc(-c3ccccc3Br)nn12`: the fold change was 1.48.
The same measure, in the same setting: the result for `COc1cccc(NC2SC(=O)N(c3ccccc3)C2=O)c1` (stereo not given) reads 1.28.
On the same count and under the same terms, the result for `CC(C)OCCCNC(=O)c1ccc(NC2=NC3CS(=O)(=O)CC3S2)cc1` (stereo not given) reads 1.22; that for `Cc1cc(S(=O)(=O)n2nc(-c3cccc(F)c3)cc2N)ccc1F`, -1.3; that for `CSc1ccc(CCNc2ccc3nnc(-c4ccccc4)n3n2)cc1`, 1.07.
Consider `O=[N+]([O-])c1c(Nc2ccc(Cl)cc2)n[nH]c1-c1nnco1`, for which the fold change is -2.07 (active).
Take `C1=C(CCNc2nnc(Cc3cccnc3)c3ccccc23)CCCC1`: the fold change is -1.15.
For `Cn1c(SCC(=O)Nc2ccc(F)cc2)nnc1-c1c[nH]c2ccccc12`, the molecule was called inactive.
For the molecule `O=C(O)c1c2c(nc3ccc(S(=O)(=O)N4CCC(C(=O)N5CCCCCC5)CC4)cc13)CCCC2`, the fold change was 1.03.
As for `Cc1ccc(NC(=O)Nc2ccc3c(c2)N(C)C(=O)CS3)c(C)c1`, the fold change was -1.06.
Take `CN(C1=NS(=O)(=O)c2cc([N+](=O)[O-])ccc21)c1ccccc1`: the fold change was -2.35 (active).
`CN(C)CCCN1C(=O)CSC1c1ccccc1` (stereo not given): the fold change is -1.42.
The same measure, in the same setting: for `COc1ccccc1OCC(O)Cn1c(=N)n(CCN2CCOCC2)c2ccccc21` (stereo not given) the value was -1.29.
